# Assay results as given in PMC7862700, “An all-to-all approach to the identification of sequence-specific readers for epigenetic DNA modifications on cytosine”.
# Legend:
# Assay in all cases: DAPPL (digital affinity profiling via proximity ligation, sequencing); 10 mM Tris-HCl pH 7.5, 50 mM NaCl, 1 mM DTT, 4% glycerol, room temperature, 30 min; GST-TFs on glutathione beads, 16-mer random dsDNA library, 0.1% formaldehyde crosslink after washing; high values mean tight binding
# [1] = molecular target: T1, FLI1 (Homo sapiens, UniProt Q01543 1-452); conditions: protein: recombinant; tags: N-terminal GST; dsDNA, one strand shown
# T1 sequence: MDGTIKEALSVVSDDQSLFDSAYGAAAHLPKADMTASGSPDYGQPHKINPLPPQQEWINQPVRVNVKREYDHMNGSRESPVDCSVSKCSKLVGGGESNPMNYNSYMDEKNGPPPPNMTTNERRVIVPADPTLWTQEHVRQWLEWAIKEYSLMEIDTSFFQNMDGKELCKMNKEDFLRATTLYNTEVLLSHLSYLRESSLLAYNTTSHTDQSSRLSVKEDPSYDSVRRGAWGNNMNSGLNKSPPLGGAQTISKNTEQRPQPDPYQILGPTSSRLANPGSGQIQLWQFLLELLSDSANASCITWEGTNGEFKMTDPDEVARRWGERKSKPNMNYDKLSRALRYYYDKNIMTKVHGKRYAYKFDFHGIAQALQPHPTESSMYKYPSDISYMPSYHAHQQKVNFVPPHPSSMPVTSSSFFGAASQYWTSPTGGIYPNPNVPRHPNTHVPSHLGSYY
# Procedure, shortened: (§1)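 After expression in yeast as GST fusions, human transcription factors were bound to glutathione beads, DNA-barcoded and mixed with a tag-only sample. The pools were incubated with 200 nmole of a 16-mer random double-stranded DNA library in Tris/NaCl/DTT/glycerol buffer (30 min, room temperature), washed and crosslinked with 0.1% formaldehyde. Proximity ligation with BsaI/T4 ligase ran for 1 h at 37 °C, before PCR amplification and sequencing on an Illumina NextSeq500. Binding signal is a hexamer's read frequency for a factor divided by its frequency for the tag-only sample.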
# [2] = molecular target: T2, ELK1 (Homo sapiens, UniProt P19419 1-428); conditions: protein: recombinant; tags: N-terminal GST; dsDNA, one strand shown
# T2 sequence: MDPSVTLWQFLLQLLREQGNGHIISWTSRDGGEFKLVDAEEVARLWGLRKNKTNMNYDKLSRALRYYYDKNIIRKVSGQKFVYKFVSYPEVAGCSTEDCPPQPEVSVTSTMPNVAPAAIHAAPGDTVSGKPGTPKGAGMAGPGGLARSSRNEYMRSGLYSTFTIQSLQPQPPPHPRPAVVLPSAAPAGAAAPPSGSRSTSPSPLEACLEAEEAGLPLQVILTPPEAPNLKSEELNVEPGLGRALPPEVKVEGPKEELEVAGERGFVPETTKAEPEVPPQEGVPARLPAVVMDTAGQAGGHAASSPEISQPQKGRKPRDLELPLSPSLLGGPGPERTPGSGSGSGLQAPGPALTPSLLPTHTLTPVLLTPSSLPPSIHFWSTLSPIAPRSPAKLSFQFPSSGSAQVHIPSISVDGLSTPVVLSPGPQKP
# Procedure, shortened: as §1
# [3] = molecular target: T3, GABPA (Homo sapiens, UniProt Q06546 1-454); conditions: protein: recombinant; tags: N-terminal GST; dsDNA, one strand shown
# T3 sequence: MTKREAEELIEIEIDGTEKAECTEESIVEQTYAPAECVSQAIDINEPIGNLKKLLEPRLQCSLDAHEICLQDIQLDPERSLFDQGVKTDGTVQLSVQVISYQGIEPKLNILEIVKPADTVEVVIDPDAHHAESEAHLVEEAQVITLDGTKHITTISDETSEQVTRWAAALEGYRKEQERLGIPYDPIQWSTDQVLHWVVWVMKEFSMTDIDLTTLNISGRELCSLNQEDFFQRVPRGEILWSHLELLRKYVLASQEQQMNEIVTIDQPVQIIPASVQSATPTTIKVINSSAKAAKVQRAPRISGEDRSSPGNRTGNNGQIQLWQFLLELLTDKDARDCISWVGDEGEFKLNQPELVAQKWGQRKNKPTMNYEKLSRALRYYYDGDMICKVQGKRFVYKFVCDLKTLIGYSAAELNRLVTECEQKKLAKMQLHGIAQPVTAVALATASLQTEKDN
# Procedure, shortened: as §1
# [4] = molecular target: T4, ERG (Homo sapiens, UniProt P11308 1-479); conditions: protein: recombinant; tags: N-terminal GST; dsDNA, one strand shown
# T4 sequence: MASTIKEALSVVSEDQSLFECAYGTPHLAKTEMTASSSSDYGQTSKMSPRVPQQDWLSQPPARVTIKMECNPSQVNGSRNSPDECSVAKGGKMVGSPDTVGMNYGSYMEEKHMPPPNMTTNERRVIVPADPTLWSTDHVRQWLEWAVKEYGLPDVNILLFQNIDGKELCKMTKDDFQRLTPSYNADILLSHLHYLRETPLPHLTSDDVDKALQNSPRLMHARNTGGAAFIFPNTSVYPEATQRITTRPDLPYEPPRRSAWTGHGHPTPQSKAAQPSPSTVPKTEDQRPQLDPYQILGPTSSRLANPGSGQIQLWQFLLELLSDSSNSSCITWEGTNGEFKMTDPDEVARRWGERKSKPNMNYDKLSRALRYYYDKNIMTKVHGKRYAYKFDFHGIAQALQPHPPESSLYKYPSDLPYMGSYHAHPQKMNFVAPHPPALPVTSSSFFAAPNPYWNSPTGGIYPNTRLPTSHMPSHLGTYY
# Procedure, shortened: as §1
# [5] = molecular target: ELF1 (Homo sapiens, UniProt P32519 1-619); conditions: protein: recombinant; tags: N-terminal GST; dsDNA, one strand shown
# Sequence of ELF1 (P32519 whole entry): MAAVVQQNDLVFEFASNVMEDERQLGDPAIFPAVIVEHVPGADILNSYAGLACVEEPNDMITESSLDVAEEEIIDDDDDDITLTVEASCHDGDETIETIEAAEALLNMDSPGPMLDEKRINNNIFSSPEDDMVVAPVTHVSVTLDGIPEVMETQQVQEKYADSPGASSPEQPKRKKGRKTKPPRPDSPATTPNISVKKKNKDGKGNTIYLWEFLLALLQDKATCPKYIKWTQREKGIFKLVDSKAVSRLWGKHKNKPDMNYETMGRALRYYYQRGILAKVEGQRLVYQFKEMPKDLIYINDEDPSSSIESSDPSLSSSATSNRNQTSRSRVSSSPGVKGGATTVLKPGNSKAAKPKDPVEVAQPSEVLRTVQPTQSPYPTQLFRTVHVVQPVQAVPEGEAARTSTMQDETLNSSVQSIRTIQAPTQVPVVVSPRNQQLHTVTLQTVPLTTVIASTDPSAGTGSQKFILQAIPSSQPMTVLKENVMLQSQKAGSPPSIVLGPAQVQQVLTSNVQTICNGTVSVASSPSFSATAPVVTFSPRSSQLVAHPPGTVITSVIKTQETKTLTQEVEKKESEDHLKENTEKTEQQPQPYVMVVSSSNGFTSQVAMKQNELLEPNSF
# Procedure, shortened: as §1
# [6] = molecular target: T5, EHF (Homo sapiens, UniProt Q9NZC4 1-300); conditions: protein: recombinant; tags: N-terminal GST; dsDNA, one strand shown
# T5 sequence: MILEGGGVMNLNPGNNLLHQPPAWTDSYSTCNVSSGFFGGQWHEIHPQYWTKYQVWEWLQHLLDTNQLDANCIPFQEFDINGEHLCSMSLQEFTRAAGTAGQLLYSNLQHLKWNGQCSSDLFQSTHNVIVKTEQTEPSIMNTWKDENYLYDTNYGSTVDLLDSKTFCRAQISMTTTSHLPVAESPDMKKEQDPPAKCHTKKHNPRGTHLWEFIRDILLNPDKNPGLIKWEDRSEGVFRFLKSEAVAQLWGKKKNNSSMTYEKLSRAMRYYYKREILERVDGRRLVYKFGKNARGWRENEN
# Procedure, shortened: as §1
# [7] = molecular target: SPI1 (Homo sapiens, UniProt P17947 1-270); conditions: protein: recombinant; tags: N-terminal GST; dsDNA, one strand shown
# Procedure, shortened: as §1
# [8] = molecular target: SPIB (Homo sapiens, UniProt Q01892 1-262); conditions: protein: recombinant; tags: N-terminal GST; dsDNA, one strand shown
# Sequence of SPIB (Q01892 whole entry): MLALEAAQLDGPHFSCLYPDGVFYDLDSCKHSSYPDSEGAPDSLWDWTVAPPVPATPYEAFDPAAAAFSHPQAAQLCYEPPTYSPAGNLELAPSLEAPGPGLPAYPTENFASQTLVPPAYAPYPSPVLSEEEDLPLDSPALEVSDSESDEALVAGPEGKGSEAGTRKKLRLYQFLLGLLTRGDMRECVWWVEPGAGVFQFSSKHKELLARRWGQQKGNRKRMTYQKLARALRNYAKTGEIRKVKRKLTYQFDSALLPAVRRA
# Procedure, shortened: as §1
# [9] = molecular target: T6, ELK3 (Homo sapiens, UniProt P41970 1-407); conditions: protein: recombinant; tags: N-terminal GST; dsDNA, one strand shown
# T6 sequence: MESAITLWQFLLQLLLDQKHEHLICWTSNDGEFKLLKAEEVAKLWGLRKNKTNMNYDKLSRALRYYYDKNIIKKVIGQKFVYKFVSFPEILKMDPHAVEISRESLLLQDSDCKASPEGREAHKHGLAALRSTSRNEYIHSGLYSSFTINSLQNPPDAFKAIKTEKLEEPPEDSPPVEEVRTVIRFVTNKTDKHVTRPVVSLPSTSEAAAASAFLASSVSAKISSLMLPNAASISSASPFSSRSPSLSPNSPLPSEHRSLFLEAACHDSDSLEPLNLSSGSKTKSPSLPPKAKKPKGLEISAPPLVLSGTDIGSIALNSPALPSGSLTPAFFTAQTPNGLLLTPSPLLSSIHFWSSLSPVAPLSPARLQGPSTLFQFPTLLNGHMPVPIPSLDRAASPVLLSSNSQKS
# Procedure, shortened: as §1
# [10] = molecular target: T7, FEV (Homo sapiens, UniProt Q99581 1-238); conditions: protein: recombinant; tags: N-terminal GST; dsDNA, one strand shown
# T7 sequence: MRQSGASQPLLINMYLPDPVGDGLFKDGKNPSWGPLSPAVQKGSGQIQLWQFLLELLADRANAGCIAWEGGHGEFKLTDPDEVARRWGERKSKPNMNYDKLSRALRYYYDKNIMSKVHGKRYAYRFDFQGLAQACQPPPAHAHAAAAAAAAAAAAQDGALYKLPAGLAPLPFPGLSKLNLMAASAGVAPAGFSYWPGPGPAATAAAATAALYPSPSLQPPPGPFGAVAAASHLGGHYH
# Procedure, shortened: as §1
# [11] = molecular target: ETV5 (Homo sapiens, UniProt P41161 1-510); conditions: protein: recombinant; tags: N-terminal GST; dsDNA, one strand shown
# Sequence of ETV5 (P41161 whole entry): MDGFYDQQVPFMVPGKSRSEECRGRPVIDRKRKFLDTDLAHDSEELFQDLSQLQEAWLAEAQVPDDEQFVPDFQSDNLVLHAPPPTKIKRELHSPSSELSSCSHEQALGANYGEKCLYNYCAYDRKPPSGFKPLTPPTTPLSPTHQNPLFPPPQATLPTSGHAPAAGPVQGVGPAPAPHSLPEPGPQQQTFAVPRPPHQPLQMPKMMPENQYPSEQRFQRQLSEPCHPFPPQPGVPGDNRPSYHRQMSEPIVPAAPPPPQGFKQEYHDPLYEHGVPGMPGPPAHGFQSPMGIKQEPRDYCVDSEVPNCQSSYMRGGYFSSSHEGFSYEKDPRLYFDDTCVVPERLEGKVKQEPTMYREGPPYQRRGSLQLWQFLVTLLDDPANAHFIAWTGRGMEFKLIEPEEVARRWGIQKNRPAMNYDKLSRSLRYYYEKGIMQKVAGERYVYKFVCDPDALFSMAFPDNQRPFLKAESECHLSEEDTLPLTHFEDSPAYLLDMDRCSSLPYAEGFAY
# Procedure, shortened: as §1
# [12] = molecular target: HSF1 (Homo sapiens, UniProt Q00613 1-529); conditions: protein: recombinant; tags: N-terminal GST; chain copies: 3; dsDNA, one strand shown
# Sequence of HSF1 (Q00613 whole entry): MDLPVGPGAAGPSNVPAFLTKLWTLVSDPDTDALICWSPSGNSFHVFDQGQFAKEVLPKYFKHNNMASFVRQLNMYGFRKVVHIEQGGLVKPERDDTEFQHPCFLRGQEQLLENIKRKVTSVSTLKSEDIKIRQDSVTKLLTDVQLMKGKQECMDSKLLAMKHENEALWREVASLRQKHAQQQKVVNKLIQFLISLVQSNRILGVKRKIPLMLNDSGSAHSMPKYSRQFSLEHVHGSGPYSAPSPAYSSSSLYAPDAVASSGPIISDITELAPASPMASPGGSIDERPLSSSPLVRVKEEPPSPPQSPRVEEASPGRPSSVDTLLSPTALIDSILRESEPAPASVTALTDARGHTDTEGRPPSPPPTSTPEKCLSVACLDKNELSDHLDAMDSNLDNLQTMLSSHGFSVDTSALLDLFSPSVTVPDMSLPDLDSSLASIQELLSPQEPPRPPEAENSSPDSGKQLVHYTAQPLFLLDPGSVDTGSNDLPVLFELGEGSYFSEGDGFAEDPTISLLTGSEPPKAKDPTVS
# Procedure, shortened: as §1
# [13] = molecular target: T8, SPIC (Homo sapiens, UniProt Q8N5J4 1-248); conditions: protein: recombinant; tags: N-terminal GST; dsDNA, one strand shown
# T8 sequence: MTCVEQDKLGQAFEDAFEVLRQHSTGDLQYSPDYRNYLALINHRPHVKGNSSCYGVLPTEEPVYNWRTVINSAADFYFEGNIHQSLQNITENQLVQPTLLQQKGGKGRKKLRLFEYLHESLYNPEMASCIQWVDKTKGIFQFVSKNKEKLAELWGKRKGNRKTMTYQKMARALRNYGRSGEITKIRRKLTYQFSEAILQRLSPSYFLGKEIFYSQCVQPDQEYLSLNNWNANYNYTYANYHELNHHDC
# Procedure, shortened: as §1
# [14] = molecular target: ELF4 (Homo sapiens, UniProt Q99607 1-663); conditions: protein: recombinant; tags: N-terminal GST; dsDNA, one strand shown
# Sequence of ELF4 (Q99607 whole entry): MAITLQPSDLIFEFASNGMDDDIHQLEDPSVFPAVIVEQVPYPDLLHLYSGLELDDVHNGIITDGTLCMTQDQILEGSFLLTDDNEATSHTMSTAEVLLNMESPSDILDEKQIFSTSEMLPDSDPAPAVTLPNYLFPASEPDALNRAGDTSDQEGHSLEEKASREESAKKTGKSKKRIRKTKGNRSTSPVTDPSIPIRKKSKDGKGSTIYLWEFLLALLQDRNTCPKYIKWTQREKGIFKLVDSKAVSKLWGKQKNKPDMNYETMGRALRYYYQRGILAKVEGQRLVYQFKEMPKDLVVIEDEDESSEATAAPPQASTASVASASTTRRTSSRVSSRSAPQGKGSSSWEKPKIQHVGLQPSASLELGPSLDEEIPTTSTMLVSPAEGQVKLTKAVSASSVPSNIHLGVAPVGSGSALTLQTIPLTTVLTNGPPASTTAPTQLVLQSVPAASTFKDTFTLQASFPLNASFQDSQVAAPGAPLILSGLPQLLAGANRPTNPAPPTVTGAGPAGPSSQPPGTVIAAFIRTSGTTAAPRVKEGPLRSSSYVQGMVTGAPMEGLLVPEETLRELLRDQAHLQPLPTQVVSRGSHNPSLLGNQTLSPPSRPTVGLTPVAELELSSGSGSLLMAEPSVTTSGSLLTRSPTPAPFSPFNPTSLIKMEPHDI
# Procedure, shortened: as §1
# [15] = molecular target: T9, ELK4 (Homo sapiens, UniProt P28324-2 1-405); conditions: protein: recombinant; tags: N-terminal GST; dsDNA, one strand shown
# T9 sequence: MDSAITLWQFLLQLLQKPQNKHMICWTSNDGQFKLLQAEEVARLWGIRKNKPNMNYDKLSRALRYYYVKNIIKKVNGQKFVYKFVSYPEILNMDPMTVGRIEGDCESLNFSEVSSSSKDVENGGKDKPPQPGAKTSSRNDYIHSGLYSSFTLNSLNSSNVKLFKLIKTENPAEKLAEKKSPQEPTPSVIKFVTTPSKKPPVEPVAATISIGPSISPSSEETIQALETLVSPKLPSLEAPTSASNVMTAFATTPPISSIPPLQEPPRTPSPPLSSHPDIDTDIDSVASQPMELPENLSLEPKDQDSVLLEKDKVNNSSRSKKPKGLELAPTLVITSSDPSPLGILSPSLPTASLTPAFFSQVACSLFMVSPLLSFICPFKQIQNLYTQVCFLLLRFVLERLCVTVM
# Procedure, shortened: as §1
# [16] = molecular target: T10, ETV2 (Homo sapiens, UniProt O00321 1-342); conditions: protein: recombinant; tags: N-terminal GST; dsDNA, one strand shown
# T10 sequence: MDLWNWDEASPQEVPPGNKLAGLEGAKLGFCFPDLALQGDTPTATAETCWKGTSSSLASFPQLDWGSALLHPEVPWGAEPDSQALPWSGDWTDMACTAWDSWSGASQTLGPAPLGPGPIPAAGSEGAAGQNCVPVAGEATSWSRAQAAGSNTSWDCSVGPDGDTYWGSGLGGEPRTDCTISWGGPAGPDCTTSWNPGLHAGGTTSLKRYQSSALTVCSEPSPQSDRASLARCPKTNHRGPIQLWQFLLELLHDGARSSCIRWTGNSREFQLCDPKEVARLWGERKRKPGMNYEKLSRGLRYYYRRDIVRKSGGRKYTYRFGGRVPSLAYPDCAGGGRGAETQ
# Procedure, shortened: as §1
# [17] = molecular target: T11, ELF3 (Homo sapiens, UniProt P78545 1-371); conditions: protein: recombinant; tags: N-terminal GST; dsDNA, one strand shown
# T11 sequence: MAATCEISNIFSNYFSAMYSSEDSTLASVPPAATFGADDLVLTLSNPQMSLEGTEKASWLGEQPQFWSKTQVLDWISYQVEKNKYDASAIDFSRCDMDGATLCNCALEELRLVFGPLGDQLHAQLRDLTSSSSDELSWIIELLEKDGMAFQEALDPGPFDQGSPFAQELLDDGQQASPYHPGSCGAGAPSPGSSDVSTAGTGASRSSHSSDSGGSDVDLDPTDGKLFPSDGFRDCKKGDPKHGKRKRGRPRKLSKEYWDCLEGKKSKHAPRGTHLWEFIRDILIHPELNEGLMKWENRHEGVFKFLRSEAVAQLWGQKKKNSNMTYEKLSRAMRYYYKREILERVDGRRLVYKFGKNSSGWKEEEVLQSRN
# Procedure, shortened: as §1
# [18] = molecular target: CRX (Homo sapiens, UniProt O43186 1-299); conditions: protein: recombinant; tags: N-terminal GST; dsDNA, one strand shown
# Sequence of CRX (O43186 whole entry): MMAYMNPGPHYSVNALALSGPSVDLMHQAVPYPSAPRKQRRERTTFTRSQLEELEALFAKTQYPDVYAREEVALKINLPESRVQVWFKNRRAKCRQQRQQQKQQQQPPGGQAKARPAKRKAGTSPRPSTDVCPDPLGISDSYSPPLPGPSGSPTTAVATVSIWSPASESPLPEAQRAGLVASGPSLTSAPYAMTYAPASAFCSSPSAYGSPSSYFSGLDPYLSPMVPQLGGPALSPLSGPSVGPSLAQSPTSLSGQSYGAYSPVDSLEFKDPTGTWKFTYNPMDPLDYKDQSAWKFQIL
# Procedure, shortened: as §1
# [19] = molecular target: ETV1 (Homo sapiens, UniProt P50549 1-477); conditions: protein: recombinant; tags: N-terminal GST; dsDNA, one strand shown
# Sequence of ETV1 (P50549 whole entry): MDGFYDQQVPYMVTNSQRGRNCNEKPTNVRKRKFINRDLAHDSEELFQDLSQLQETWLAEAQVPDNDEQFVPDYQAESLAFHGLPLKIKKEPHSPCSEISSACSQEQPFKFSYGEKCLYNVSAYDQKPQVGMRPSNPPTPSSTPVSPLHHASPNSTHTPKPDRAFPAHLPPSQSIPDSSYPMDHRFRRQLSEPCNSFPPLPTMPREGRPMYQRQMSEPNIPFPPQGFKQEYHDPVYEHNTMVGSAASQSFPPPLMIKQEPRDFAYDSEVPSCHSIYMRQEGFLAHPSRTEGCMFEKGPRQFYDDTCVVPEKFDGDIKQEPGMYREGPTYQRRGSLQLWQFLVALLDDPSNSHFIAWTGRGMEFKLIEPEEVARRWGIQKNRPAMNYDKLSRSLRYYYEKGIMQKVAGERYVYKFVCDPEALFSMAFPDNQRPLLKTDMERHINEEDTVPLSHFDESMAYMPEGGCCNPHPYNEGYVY
# Procedure, shortened: as §1
sequence,measurement,setting,value
ATATCA,binding signal,[1],"1.23 fold enrichment (6-mer frequency, TF over GST control)"
same,binding signal,[2],"1.24 fold enrichment (6-mer frequency, TF over GST control)"
same,binding signal,[3],"1.22 fold enrichment (6-mer frequency, TF over GST control)"
same,binding signal,[4],"1.14 fold enrichment (6-mer frequency, TF over GST control)"
same,binding signal,[5],"1.2 fold enrichment (6-mer frequency, TF over GST control)"
same,binding signal,[6],"1.15 fold enrichment (6-mer frequency, TF over GST control)"
same,binding signal,[7],"1.13 fold enrichment (6-mer frequency, TF over GST control)"
same,binding signal,[8],"1.14 fold enrichment (6-mer frequency, TF over GST control)"
same,binding signal,[9],"1.11 fold enrichment (6-mer frequency, TF over GST control)"
same,binding signal,[10],"1.1 fold enrichment (6-mer frequency, TF over GST control)"
same,binding signal,[11],"1.19 fold enrichment (6-mer frequency, TF over GST control)"
same,binding signal,[12],"1.04 fold enrichment (6-mer frequency, TF over GST control)"
same,binding signal,[13],"1.21 fold enrichment (6-mer frequency, TF over GST control)"
same,binding signal,[14],"1.19 fold enrichment (6-mer frequency, TF over GST control)"
same,binding signal,[15],"1.16 fold enrichment (6-mer frequency, TF over GST control)"
same,binding signal,[16],"1.29 fold enrichment (6-mer frequency, TF over GST control)"
same,binding signal,[17],"1.08 fold enrichment (6-mer frequency, TF over GST control)"
same,binding signal,[18],"1.13 fold enrichment (6-mer frequency, TF over GST control)"
same,binding signal,[19],"1.14 fold enrichment (6-mer frequency, TF over GST control)"
